Sampled rows, rich in hits. Any-hit rate of the full collection: about 3.5%.
GPR151 activ: activators of human GPR151, primary screen, cell-based, PathHunter beta-arrestin, luminescence; G-protein coupled receptor 151 (Homo sapiens), Q8TDV0; PathHunter beta-arrestin GPR151 cells; activation, % at 11.2 µM; 1% of 650,000 active; AID 1508602, 2020; in the data active means activation above about 4.9%;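 further: 0% = median of compound wells and 100% = cells with positive control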
MITF inh: MITF inhibitors, primary screen, biochemical, AlphaScreen, human | Microphthalmia-associated transcription factor (Homo sapiens), O75030 | AlphaScreen MITF homodimerization, bead proximity signal | inhibition, % at 2.6 µM | 0.91% of 650,000 active; in the data active means inhibition above about 50%;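 further: 0% = vehicle wells with protein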
TEAD-YAP inh: TEAD-YAP interaction inhibition, primary screen, TEAD-YAP interaction inhibitor project, luminescence, HEK-TIYL cells; TEAD-Gal4/YAP UAS-luciferase luminescence; inhibition, % at 9.12 µM; 1.4% of 640,000 active; in the data active means inhibition above about 32%;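 further: 0% = median of test compound wells and 100% = reference inhibitor wells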
FBW7 act: FBW7 E3 ligase activators, primary screen, biochemical, AlphaScreen, human | AlphaScreen FBW7–phospho-cyclin E peptide binding, activator screen | normalized activity (activation), % at 26.1 µM | 0.13% of 650,000 active | AID 1259310, 2017; in the data active means normalized activity above about 1.9%;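 further: purified mutant Fbw7 with reduced substrate affinity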
Target sequence (Q969H0 whole entry, looked up): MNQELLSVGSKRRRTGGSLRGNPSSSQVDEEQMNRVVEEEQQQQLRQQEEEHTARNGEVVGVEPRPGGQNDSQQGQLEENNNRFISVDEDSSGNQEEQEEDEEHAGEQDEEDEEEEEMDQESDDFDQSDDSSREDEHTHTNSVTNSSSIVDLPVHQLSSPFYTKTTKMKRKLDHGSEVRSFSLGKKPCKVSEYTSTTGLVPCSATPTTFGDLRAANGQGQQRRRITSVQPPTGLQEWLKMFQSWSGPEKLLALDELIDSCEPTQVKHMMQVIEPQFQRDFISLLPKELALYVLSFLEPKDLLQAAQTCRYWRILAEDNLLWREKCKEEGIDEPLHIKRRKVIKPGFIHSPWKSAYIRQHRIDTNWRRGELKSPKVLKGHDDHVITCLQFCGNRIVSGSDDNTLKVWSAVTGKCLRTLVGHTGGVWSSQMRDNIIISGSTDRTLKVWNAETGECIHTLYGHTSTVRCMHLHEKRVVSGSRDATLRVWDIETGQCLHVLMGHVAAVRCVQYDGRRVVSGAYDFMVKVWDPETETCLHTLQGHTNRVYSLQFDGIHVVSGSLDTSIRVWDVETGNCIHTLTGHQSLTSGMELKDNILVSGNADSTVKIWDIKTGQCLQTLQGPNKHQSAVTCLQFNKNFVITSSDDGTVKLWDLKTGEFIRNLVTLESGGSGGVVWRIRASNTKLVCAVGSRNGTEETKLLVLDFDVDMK
GPR151 confirm: GPR151 activators, triplicate retest, confirmation, cell-based, PathHunter beta-arrestin, luminescence. shares compounds with GPR151 activ. AID 1508609, 2020. GPR151 PathHunter beta-arrestin cells, 90 min; % of EA-reagent control over plate median. 6,700 tested, under 10 active. activation, % at 11.2 µM;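 active means mean percent activation across replicates above the confirmation screen cutoff of 4.91%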
GPR119 counter: GPR119 activators in beta-arrestin cells, counter-screen for GPR151 activator project, cell-based, PathHunter beta-arrestin, luminescence, triplicate | shares compounds with GPR151 activ | 90 min; 0 = compound-well median, 100 = enzyme-acceptor control | activation, % at 11.2 µM | 0.3% of 6,700 active;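 active means mean percent activation in the counterscreen above 29.09%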;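 further: counterscreen on off-target GPR119 to flag nonselective hits from the GPR151 activator screen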
Numbers without * were called inactive; x = not tested or not shown; ! = a repeat was not active.

SMILES	GPR151 activ	MITF inh	TEAD-YAP inh	FBW7 act	GPR151 confirm	GPR119 counter
CCCNC(=O)Nc1[nH]c(C)c(C(=O)OCC)c1C	1	7	3	0	x	x
COc1ccc(/C=N\NC(=O)c2cnccn2)cc1OCc1ccccc1	5.8*	12	5	0	0	17
Cc1nnc(SCC(=O)NCCC(c2ccccc2)c2ccccc2)s1	5.0*	-5	4	0	0	0
CCn1c(SCC(=O)N/N=C(/C)c2ccc(OC)cc2)nc2ccccc21	6.8*	20	13	0	-1	-4
O=C(Nc1ccc(Oc2ccccc2)cc1)c1cccc(Cl)c1	-1	-11	-74	0	x	x
O=C1/C(=C\c2cccc([N+](=O)[O-])c2)SC(=S)N1N1C(=O)c2ccccc2C1=O	5.0*	-6	-10	0	0	10
O=Cc1cn(CC(=O)NCCc2ccccc2)c2ccccc12	7.0*	-4	13	0	-1	-8
COc1ccc(S(=O)(=O)Oc2cccc(C=C3C(=O)NC(=O)NC3=O)c2)cc1	6.1*	-5	-10	-1	0	8
O=C(COc1ccccc1[N+](=O)[O-])N/N=C/c1ccccc1Cl	22*	-24	-35	0	0	2
CC(=O)Oc1ccc(/C=C2\N=C(c3cccc(C)c3)OC2=O)cc1OC(C)=O	7.6*	0	2	0	2	1
CN(C)CCC(Oc1ccc(F)cc1)c1ccc(S(C)(=O)=O)cc1 (configuration not stated)	5.6*	34	6	0	0	10
NC(=O)C[n+]1cccc(/C=N/O)c1	6.3*	3	-3	0	0	-2
CC1CCN(CC(=O)Nc2ccccc2N2CCCCC2)CC1	2	17	5	0	x	x
CC(c1ccc([N+](=O)[O-])cc1)c1nc(-c2ccncc2)no1 (configuration not stated)	-1	13	-3	0	x	x
CC1(C(=O)O)C2C=CC3(CN(c4ccccc4)C(=O)C31)O2 (configuration not stated)	8.1*	-6	-2	0	0	2
COC(=O)c1ccc(C2Oc3c(OC)cccc3C3CC(c4ccc(OC)cc4)=NN32)cc1 (configuration not stated)	-1	-4	-43	0	x	x
O=c1ccn(C2OC(COc3ccc([N+](=O)[O-])cc3)C(O)C2O)c(=O)[nH]1 (configuration not stated)	0	7	1	0	x	x
Cc1ccccc1NS(=O)(=O)c1ccc2ccccc2c1	0	12	3	0	x	x
Cc1ccn2c(C(=O)N/N=C\c3ccccc3[N+](=O)[O-])c(C)nc2c1	0	-6	-4	0	x	x
O=c1[nH]c(N2CCCCCC2)nc2c1CN(Cc1ccc3nccnc3c1)CC2	-1	-3	-11	0	x	x
COc1ccc(C(=O)Cn2c(N(C)C)nc3c2c(=O)n(C)c(=O)n3C)cc1	5.4*	7	2	0	0	-2
COCCn1nnnc1SCC(=O)Nc1nc(-c2ccc(F)cc2)cs1	-1	2	4	0	x	x
O=C(Nc1cc(Sc2ccc(F)cc2)cc([N+](=O)[O-])c1)c1oc(=O)c2ccccc2c1-c1ccccc1	-2	4	-4	0	x	x
Cc1cccc(C(=O)Nc2ccc(F)cc2F)c1[N+](=O)[O-]	11*	1	-8	0	1	7
COc1cc2c(cc1OC)n(CC(=O)NCc1ccccc1F)n1c(C)cc(=O)nc21	0	-3	0	0	x	x
SMILES	GPR151 activ	MITF inh	TEAD-YAP inh	FBW7 act	GPR151 confirm	GPR119 counter
O=C(NCCN1CCOCC1)c1ccnc(Nc2ccc3ncccc3c2)c1	0	-14	-5	0	x	x
O=C(Nc1ccccc1C(=O)c1ccccc1)c1ccc(Nc2nc(-c3ccccc3)c3cc(Cl)ccc3n2)cc1	8.5*	-3	-1	0	1	16
O=c1[nH]c2ccccc2nc1C(F)(F)C(F)(F)C(F)(F)C(F)F	5.5*	-7	14	0	0	-4
CC1(C)CC(N(Cc2cccs2)C(=O)c2ccco2)CCO1 (configuration not stated)	9.3*	15	-4	0	-2	-16
Cc1cc(N2CCOCC2)nc(N2CCN(C(=O)Cc3cccs3)CC2)n1	11*	3	11	0	-1	-3
c1cc(-c2nc3ccc(Nc4nccc(-c5cncc(N6CCOCC6)c5)n4)cc3o2)ccn1	2	4	-3	0	x	x
Cc1ccc(NC(=O)c2ocnc2C)cc1C	-4	-3	-44	0	x	x
CCOc1ccc(/C(O)=C2\C(=O)C(=O)N(c3nc(C)c(C(=O)OC)s3)C2c2ccc(C)cc2)cc1C (configuration not stated)	5.0*	7	-2	0	-1	0
Cc1ccc(CSC2=NS(=O)(=O)c3cc(F)ccc3N2)cc1	2	5	-19	0	x	x
O=S(=O)(NCc1csc(-c2cccnc2)n1)c1ccc(Br)cc1	5.6*	11	-9	0	0	-10
O=[N+]([O-])c1c(Oc2ccc(Cl)cc2)ccc2nsnc12	5.3*	12	-5	0	0	-7
c1cnc(Nc2nc(NCc3cccnc3)c3ncn(-c4ccsc4)c3n2)nc1	0	-4	7	0	x	x
CC(C)C(=O)Nc1nnc(SCc2ccc(Cl)cc2)s1	5.1*	3	3	0	0	9
COc1ccc(CC2(CO)CCN(Cc3ccc(NC(C)=O)cc3)CC2)cc1	5.9*	10	7	0	2	-4
COc1ccc(/C=N/Nc2nc(C)c([N+](=O)[O-])c(N(C)c3ccccc3)n2)cc1OC	5.5*	-1	14	0	1	2
COc1ccc(/C=C2/SC(=Nc3ccc(O)cc3)NC2=O)cc1	5.0*	4	3	0	1	6
Cc1ccc(N(CC(=O)NCCSC2CCCCC2)S(C)(=O)=O)cc1C	0	7	11	0	x	x
CCOC(=O)C1(CCOC)CCN(Cc2c(C)nn(CC)c2C)CC1	0	9	0	0	x	x
CCc1c(C)sc2nc(C(C)C)n3c(=O)[nH]nc3c12	0	5	4	0	x	x
Cc1nc(N2CCOCC2)c2c(C)c(C(=O)Nc3cccc(C(F)(F)F)c3)sc2n1	5.8*	-5	6	0	-1	-14
O=C(NCc1ccco1)c1ccccc1NC(=O)C1CC(=O)N(c2ccc(Cl)cc2)C1 (configuration not stated)	6.8*	0	3	0	0	3
CCNC(=O)C1Cc2ccccc2N1C(=O)c1ccc(S(=O)(=O)N(CC)CC)cc1 (configuration not stated)	0	7	3	0	x	x
Cc1nn(C)c(C)c1-c1ncc(C(=O)Nc2ccccc2)s1	5.7*	2	-30	0	0	-1

Screening results deposited in PubChem BioAssay by The Scripps Research Institute Molecular Screening Center.
